{
  "source": "PubChem BioAssay (NCI)",
  "note": "This is part of a sample that, as a whole, favours compounds with a hit. Of some 79,000 tested, about 15% had one in any assay. A number with no mark means an inactive call. Calls of active or inactive are those of the source. Cut-off read from the data, not from the text of the source: active = growth inhibition above about 70%; inactive = the rest.",
  "data": [
    {"experiment": "NCI Yeast Anticancer Drug Screen. Data for the cln2 rad14 strain (AID 165);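 note: 0% = growth equal to vehicle treated cultures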", "details": "S. cerevisiae cln2 rad14 strain, at 50.0 µM, hits give high values", "procedure,_shortened": "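The screen exposed genetically defined yeast (cln2 rad14) to test compounds and scored growth inhibition relative to vehicle-treated controls.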", "values": [
      {"smiles": "COc1ccc2c(Cc3cc(Cl)ccc3O)cncc2c1O", "growth inhibition": "40%"},
      {"smiles": "Cc1ccc(NNC2=NC(=S)NC(=O)C2)cc1", "growth inhibition": "84.8% (active)"},
      {"smiles": "CC#CC(=O)Nc1ccccc1CC(c1c[nH]c2ccccc12)c1c[nH]c2ccccc12", "growth inhibition": "67.7%"},
      {"smiles": "COC(=O)c1c2oc3c(C(=O)OC)cccc3nc-2cc(N)c1=O", "growth inhibition": "-46.5%"},
      {"smiles": "CCCCCC(=O)NNc1ccccc1", "growth inhibition": "78% (active)"},
      {"smiles": "CN(C)CCNc1ccc2nnn3c4ccc(O)cc4c(=O)c1c23", "growth inhibition": "25.4%"},
      {"smiles": "COc1ccc2c(c1)C(=O)C[C@@H]1[C@](C)(C#N)CCC[C@]21C", "growth inhibition": "-2.7%"},
      {"smiles": "CCC(=O)c1cc2ccccc2c2ccccc12", "growth inhibition": "9.9%"},
      {"smiles": "O=C1OCCCOC(=O)c2cc(ccc2O)OCC#CC#CCOc2ccc(O)c1c2", "growth inhibition": "38.6%"},
      {"smiles": "Nc1nc(Cl)cc(NCC2(CO)CC(CCCc3ccccc3)C2)n1", "note": "(configuration not stated)", "growth inhibition": "-1.55%"},
      {"smiles": "NNC(=S)Nc1ccccc1", "growth inhibition": "-28.9%"},
      {"smiles": "CCOC(=O)c1ccc(N=Cc2cc(Cl)cc(Cl)c2O)cc1", "growth inhibition": "78.9% (active)"},
      {"smiles": "CC(C(=O)N1C(=O)N(C(=O)C(C)C(O)c2ccccc2)C(c2ccccc2)C1c1ccccc1)C(O)c1ccccc1", "note": "(configuration not stated)", "growth inhibition": "90.1% (active)"},
      {"smiles": "CC(C)(C)CC(C)(C)N[P+](NC(C)(C)CC(C)(C)C)(NC(C)(C)CC(C)(C)C)NC(C)(C)CC(C)(C)C", "growth inhibition": "90.7% (active)"},
      {"smiles": "C/C(=N\\NC(=S)N1CCCC1)c1cnccn1", "growth inhibition": "97.7% (active)"},
      {"smiles": "N=C(N)c1ccc(OCCCCOc2ccc(N)cc2Cl)cc1", "growth inhibition": "-16.9%"},
      {"smiles": "CCCCCC(CN(C)C)C(O)/C=C\\c1ccccc1", "note": "(configuration not stated)", "growth inhibition": "4.9%"}
    ]}
  ]
}
